The values below come from PubChem BioAssay (NCI).

Among the test systems are HCT-15 colon; HT29 colon; SNB-75 CNS; SNB-19 CNS; U251 CNS; PC-3 prostate; SK-MEL-5 melanoma; UACC-62 melanoma; LOX IMVI melanoma; SK-MEL-28 melanoma; SK-MEL-2 melanoma; EKVX NSCLC; SN12C renal; UO-31 renal; TK-10 renal; ACHN renal; CAKI-1 renal; A498 renal; CCRF-CEM leukemia; MOLT-4 leukemia.
What all share (assay): NCI-60 one-dose screen, 48 h (100 = growth as untreated, 0 = no growth, -100 = all killed)
Details in all cases: 10 µM

The structures appear in SMILES notation. Compounds without any hit were thinned out: in the full panel of roughly 83,000, 20% have a hit.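 Method: cells in 96-well plates; compound added at one concentration; 48 h incubation; percent growth measured; values under 10 scored active.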 Unmarked numbers belong to inactive results. The source made the active and inactive calls.

With `N#Cc1c(NC(=O)c2ccc(C(F)(F)F)cc2)sc2c1CCC(=O)C2`, the growth is -66.1% (active) with HCT-15 colon; 8.13% (active) with HT29 colon; -44.9% (active) in the assay on SNB-75 CNS; -42.2% (active) in the assay on SNB-19 CNS; -66.3% (active) in the assay with U251 CNS; -9.55% (active) in the assay on PC-3 prostate. Also, the growth is -97.7% (active) in the assay on SK-MEL-5 melanoma; -82.7% (active) in the assay on UACC-62 melanoma; -86.8% (active) in the assay with LOX IMVI melanoma; -88.2% (active) in the assay on SK-MEL-28 melanoma; -57.9% (active) with SK-MEL-2 melanoma; -42.6% (active) in the assay on EKVX NSCLC. For the same compound, the growth with SN12C renal was -31.9% (active); in the assay on UO-31 renal, -99.9% (active); in the assay with TK-10 renal, -53.7% (active); in the assay on ACHN renal, -100% (active); in the assay with CAKI-1 renal it was -21.7% (active); in the assay on A498 renal it was 2.58% (active). In addition, the values for the growth in the assay on CCRF-CEM leukemia and with MOLT-4 leukemia were 7.92% (active) and 9.79% (active), respectively.

Take `Nc1nc(Nc2ccc(Cl)cc2)n(Cc2cccc(Br)c2)n1`: the growth was -52.7% (active) in the assay on HCT-15 colon; 11.4% in the assay on HT29 colon; -23.9% (active) in the assay with SNB-75 CNS; -12.3% (active) with SNB-19 CNS; -12.4% (active) with U251 CNS; 0.572% (active) in the assay on PC-3 prostate. Moreover, the growth with SK-MEL-5 melanoma is -100% (active); in the assay on UACC-62 melanoma, -82.3% (active); with LOX IMVI melanoma, -84.6% (active); with SK-MEL-28 melanoma it was -61.1% (active); in the assay on SK-MEL-2 melanoma it was -74.7% (active); in the assay on EKVX NSCLC, -4.06% (active). Further, the growth was -28.5% (active) with SN12C renal; -7.87% (active) in the assay on UO-31 renal; -3.35% (active) in the assay on TK-10 renal; 1.49% (active) in the assay with ACHN renal; 3.07% (active) in the assay with CAKI-1 renal; -49% (active) in the assay with A498 renal. Also, the growth in the assay with CCRF-CEM leukemia is 4.65% (active); in the assay on MOLT-4 leukemia, 8.42% (active).

`CC1=C(c2cc(-c3ccc(Cl)cc3)c(C#N)c(N)n2)C(c2ccccc2)NC(=S)N1` (stereo not given): the growth was 10.9% in the assay with HCT-15 colon; 24.7% with HT29 colon; 36.5% in the assay with SNB-75 CNS; 75.4% in the assay on SNB-19 CNS; 38.8% in the assay on U251 CNS; 49.8% in the assay with PC-3 prostate. Further, the growth with SK-MEL-5 melanoma was 58.1%; with UACC-62 melanoma it was 62.7%; in the assay with LOX IMVI melanoma, -49.2% (active); in the assay with SK-MEL-28 melanoma, 57.7%; in the assay on SK-MEL-2 melanoma, 98.6%; with EKVX NSCLC, 98.6%. Moreover, the growth is 62.2% with SN12C renal; 63.5% in the assay on UO-31 renal; 114% in the assay on TK-10 renal; 19.6% with ACHN renal; 72.3% in the assay with CAKI-1 renal; 137% with A498 renal. Besides, the growth is 7.65% (active) in the assay on CCRF-CEM leukemia and 6.11% (active) with MOLT-4 leukemia.

For the compound `O=C(N/N=C/c1ccc(-c2cccc([N+](=O)[O-])c2)o1)c1[nH]c2ccc(Br)cc2c1-c1ccccc1`, the growth in the assay on HCT-15 colon is 0.278% (active); with HT29 colon, -44.9% (active); in the assay with SNB-75 CNS, 83.1%; with SNB-19 CNS it was 32.9%; with U251 CNS, 9.05% (active); in the assay on PC-3 prostate it was 18.8%. Also, the growth with SK-MEL-5 melanoma was -20.7% (active); in the assay with UACC-62 melanoma, 33%; in the assay on LOX IMVI melanoma, 7.19% (active); in the assay with SK-MEL-28 melanoma, 57.7%; in the assay with SK-MEL-2 melanoma, 22.8%; with EKVX NSCLC it was 54.4%. In addition, the growth is 3.81% (active) in the assay with SN12C renal; 38.9% in the assay with UO-31 renal; 40.4% in the assay on TK-10 renal; 22.9% in the assay on ACHN renal; 21.4% with CAKI-1 renal; 77.9% with A498 renal. Also, the values for the growth in the assay on CCRF-CEM leukemia and in the assay with MOLT-4 leukemia were -2.99% (active) and 4.53% (active), respectively.

For `Cc1cc(=O)oc2cc(OCCCCOc3ccc(/C=C/C(=O)Nc4ccccc4[N+](=O)[O-])cc3)ccc12`, the growth is 104% in the assay with HCT-15 colon; 117% in the assay on HT29 colon; 103% in the assay with SNB-75 CNS; 97.8% in the assay on SNB-19 CNS; 106% in the assay on U251 CNS; 109% in the assay with PC-3 prostate. In addition, the growth in the assay on SK-MEL-5 melanoma is 102%; in the assay on UACC-62 melanoma, 94.9%; in the assay on LOX IMVI melanoma, 107%; with SK-MEL-28 melanoma, 103%; in the assay on SK-MEL-2 melanoma, 117%; with EKVX NSCLC, 105%. In addition, the growth in the assay on SN12C renal was 100%; with UO-31 renal, 90.6%; with TK-10 renal, 104%; with ACHN renal it was 108%; in the assay with CAKI-1 renal, 100%; in the assay with A498 renal, 127%. The growth was 99.8% with CCRF-CEM leukemia and 108% with MOLT-4 leukemia.

With `O=C(CSc1nnc(-c2c[nH]c3ccccc23)n1-c1ccccc1)c1ccc(Cl)cc1`, the growth was 73.3% with HCT-15 colon; 42.6% in the assay with HT29 colon; 54.7% with SNB-75 CNS; 40% in the assay on SNB-19 CNS; 30.1% with U251 CNS; 60.4% with PC-3 prostate. The growth was 78.2% in the assay with SK-MEL-5 melanoma; 52.8% in the assay on UACC-62 melanoma; 15.9% with LOX IMVI melanoma; 68.3% in the assay on SK-MEL-28 melanoma; 33.7% in the assay with SK-MEL-2 melanoma; 25.6% in the assay on EKVX NSCLC. The growth was 64.6% in the assay with SN12C renal; 54.8% in the assay with UO-31 renal; 84% with TK-10 renal; 57.5% with ACHN renal; 64.5% with CAKI-1 renal; 57.3% in the assay with A498 renal. The growth in the assay with CCRF-CEM leukemia is 92.7%; in the assay on MOLT-4 leukemia, 104%.

In the case of `Cc1ccc(C(=O)NNC(=O)CSc2nc3ccccc3c(=O)[nH]2)cc1`, the growth in the assay with HCT-15 colon is 103%; with HT29 colon it was 111%; in the assay on SNB-75 CNS it was 83.1%; with SNB-19 CNS it was 92.8%; in the assay on U251 CNS, 104%; with PC-3 prostate it was 90.4%. Besides, the growth with SK-MEL-5 melanoma is 98.7%; with UACC-62 melanoma, 89.4%; in the assay on LOX IMVI melanoma, 96.3%; in the assay with SK-MEL-28 melanoma it was 104%; with SK-MEL-2 melanoma, 107%; with EKVX NSCLC it was 97.2%. The growth was 94.1% in the assay with SN12C renal; 75.2% with UO-31 renal; 107% in the assay on TK-10 renal; 107% with ACHN renal; 95.7% in the assay with CAKI-1 renal; 94.6% in the assay with A498 renal. For the same compound, the growth with CCRF-CEM leukemia was 98.8%; in the assay on MOLT-4 leukemia, 96.4%.

Consider `CC(=O)c1cc(C(=O)c2ccc3c(c2)NC(=O)CO3)n2ccc3ccccc3c12`, for which the growth in the assay with HCT-15 colon is 71.1%; with HT29 colon it was 56.5%; in the assay on SNB-75 CNS it was 114%; with SNB-19 CNS, 69.6%; in the assay with U251 CNS, 26.5%; in the assay on PC-3 prostate it was 80.3%. Moreover, the growth was 57.6% in the assay with SK-MEL-5 melanoma; 94.7% in the assay with UACC-62 melanoma; 56.5% with LOX IMVI melanoma; 88.4% with SK-MEL-28 melanoma; 107% in the assay with SK-MEL-2 melanoma; 75% with EKVX NSCLC. The growth is 86.1% in the assay with SN12C renal; 59% in the assay with UO-31 renal; 78.2% in the assay on TK-10 renal; 50% in the assay on ACHN renal; 55.4% with CAKI-1 renal; 97.3% with A498 renal. Moreover, the growth was 82.9% with CCRF-CEM leukemia and 66.8% with MOLT-4 leukemia.
